# From ChEMBL document CHEMBL1961873, “Compounds: GSK PKIS; Assays: Nanosyn kinase panel” (2012)
# Where “and” joins values, the source holds several entries; their conditions need not be identical. Equal entries are not always repeated.
# Columns and labels:
# [1] = target: Tyrosine-protein kinase receptor UFO (Homo sapiens) (UniProt P30530); details: at 1 µM
# [2] = target: Tyrosine-protein kinase Blk (Homo sapiens) (UniProt P51451); details: at 0.1 µM
# [3] = target: Tyrosine-protein kinase Blk (Homo sapiens) (UniProt P51451); details: at 1 µM
# [4] = target: T1, Cytoplasmic tyrosine-protein kinase BMX (Homo sapiens) (UniProt P51813); details: at 0.1 µM
# T1 sequence (whole entry): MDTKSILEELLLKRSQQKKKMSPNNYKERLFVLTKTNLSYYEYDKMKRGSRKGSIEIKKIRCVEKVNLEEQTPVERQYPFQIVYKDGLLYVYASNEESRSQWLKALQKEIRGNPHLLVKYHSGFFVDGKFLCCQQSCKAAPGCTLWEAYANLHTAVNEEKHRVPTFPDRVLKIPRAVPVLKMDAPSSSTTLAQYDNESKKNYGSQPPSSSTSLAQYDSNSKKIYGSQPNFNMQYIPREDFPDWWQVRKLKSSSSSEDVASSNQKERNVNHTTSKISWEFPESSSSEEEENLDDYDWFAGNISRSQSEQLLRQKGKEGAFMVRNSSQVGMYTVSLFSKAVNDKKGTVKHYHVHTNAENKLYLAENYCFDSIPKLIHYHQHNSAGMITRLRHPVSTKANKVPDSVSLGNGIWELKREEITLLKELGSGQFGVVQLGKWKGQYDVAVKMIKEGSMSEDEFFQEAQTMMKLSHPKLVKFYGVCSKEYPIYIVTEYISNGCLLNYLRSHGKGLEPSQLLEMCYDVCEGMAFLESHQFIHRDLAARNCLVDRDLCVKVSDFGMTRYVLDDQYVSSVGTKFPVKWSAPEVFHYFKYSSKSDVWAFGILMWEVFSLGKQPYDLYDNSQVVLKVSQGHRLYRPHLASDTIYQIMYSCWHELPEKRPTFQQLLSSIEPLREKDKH
# [5] = target: T1, Cytoplasmic tyrosine-protein kinase BMX (Homo sapiens); details: at 1 µM
# [6] = target: Protein-tyrosine kinase 6 (Homo sapiens) (UniProt Q13882); details: at 0.1 µM
# [7] = target: Protein-tyrosine kinase 6 (Homo sapiens) (UniProt Q13882); details: at 1 µM
# [8] = target: Tyrosine-protein kinase BTK (Homo sapiens) (UniProt Q06187); details: at 0.1 µM
# [9] = target: Tyrosine-protein kinase BTK (Homo sapiens) (UniProt Q06187); details: at 1 µM
# [10] = target: Tyrosine-protein kinase CSK (Homo sapiens) (UniProt P41240); details: at 0.1 µM
# [11] = target: Tyrosine-protein kinase CSK (Homo sapiens) (UniProt P41240); details: at 1 µM
# [12] = target: T2, Discoidin domain-containing receptor 2 (Homo sapiens) (UniProt Q16832); details: at 0.1 µM
# T2 sequence (whole entry): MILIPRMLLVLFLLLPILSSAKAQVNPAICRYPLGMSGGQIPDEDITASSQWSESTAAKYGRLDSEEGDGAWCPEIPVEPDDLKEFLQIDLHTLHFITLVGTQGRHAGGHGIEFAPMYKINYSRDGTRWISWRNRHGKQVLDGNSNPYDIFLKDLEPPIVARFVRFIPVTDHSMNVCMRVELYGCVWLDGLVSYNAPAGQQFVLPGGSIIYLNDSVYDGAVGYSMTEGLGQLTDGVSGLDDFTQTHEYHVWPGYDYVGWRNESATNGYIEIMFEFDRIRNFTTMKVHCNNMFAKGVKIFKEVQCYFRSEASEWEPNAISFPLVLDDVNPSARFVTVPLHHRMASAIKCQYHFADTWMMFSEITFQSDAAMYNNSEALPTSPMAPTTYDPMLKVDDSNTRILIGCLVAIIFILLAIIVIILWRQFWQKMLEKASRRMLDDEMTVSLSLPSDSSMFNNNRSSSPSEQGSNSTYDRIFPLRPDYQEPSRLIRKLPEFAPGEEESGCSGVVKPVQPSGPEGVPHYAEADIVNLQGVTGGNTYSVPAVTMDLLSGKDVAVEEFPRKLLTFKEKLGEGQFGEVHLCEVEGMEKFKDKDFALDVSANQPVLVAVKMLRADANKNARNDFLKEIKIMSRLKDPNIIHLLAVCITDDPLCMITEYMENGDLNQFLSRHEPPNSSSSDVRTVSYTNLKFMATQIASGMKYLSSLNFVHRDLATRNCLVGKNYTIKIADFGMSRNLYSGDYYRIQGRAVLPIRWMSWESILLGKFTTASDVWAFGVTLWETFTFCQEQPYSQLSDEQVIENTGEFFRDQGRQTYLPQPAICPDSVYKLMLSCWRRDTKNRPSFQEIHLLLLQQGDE
# [13] = target: T2, Discoidin domain-containing receptor 2 (Homo sapiens); details: at 1 µM
# [14] = target: Epidermal growth factor receptor (Homo sapiens) (UniProt P00533); details: at 0.1 µM
# [15] = target: Epidermal growth factor receptor (Homo sapiens) (UniProt P00533); details: at 1 µM
# [16] = test system: Epidermal growth factor receptor (Homo sapiens), P00533 [L858R]; details: at 0.1 µM
# [17] = test system: Epidermal growth factor receptor (Homo sapiens), P00533 [L858R]; details: at 1 µM
# [18] = test system: Epidermal growth factor receptor (Homo sapiens), P00533 [L861Q]; details: at 0.1 µM
# [19] = test system: Epidermal growth factor receptor (Homo sapiens), P00533 [L861Q]; details: at 1 µM
# [20] = test system: Epidermal growth factor receptor (Homo sapiens), P00533 [T790M]; details: at 0.1 µM
# Epidermal growth factor receptor (Homo sapiens), P00533 [T790M], sequence (P00533 whole entry T790M): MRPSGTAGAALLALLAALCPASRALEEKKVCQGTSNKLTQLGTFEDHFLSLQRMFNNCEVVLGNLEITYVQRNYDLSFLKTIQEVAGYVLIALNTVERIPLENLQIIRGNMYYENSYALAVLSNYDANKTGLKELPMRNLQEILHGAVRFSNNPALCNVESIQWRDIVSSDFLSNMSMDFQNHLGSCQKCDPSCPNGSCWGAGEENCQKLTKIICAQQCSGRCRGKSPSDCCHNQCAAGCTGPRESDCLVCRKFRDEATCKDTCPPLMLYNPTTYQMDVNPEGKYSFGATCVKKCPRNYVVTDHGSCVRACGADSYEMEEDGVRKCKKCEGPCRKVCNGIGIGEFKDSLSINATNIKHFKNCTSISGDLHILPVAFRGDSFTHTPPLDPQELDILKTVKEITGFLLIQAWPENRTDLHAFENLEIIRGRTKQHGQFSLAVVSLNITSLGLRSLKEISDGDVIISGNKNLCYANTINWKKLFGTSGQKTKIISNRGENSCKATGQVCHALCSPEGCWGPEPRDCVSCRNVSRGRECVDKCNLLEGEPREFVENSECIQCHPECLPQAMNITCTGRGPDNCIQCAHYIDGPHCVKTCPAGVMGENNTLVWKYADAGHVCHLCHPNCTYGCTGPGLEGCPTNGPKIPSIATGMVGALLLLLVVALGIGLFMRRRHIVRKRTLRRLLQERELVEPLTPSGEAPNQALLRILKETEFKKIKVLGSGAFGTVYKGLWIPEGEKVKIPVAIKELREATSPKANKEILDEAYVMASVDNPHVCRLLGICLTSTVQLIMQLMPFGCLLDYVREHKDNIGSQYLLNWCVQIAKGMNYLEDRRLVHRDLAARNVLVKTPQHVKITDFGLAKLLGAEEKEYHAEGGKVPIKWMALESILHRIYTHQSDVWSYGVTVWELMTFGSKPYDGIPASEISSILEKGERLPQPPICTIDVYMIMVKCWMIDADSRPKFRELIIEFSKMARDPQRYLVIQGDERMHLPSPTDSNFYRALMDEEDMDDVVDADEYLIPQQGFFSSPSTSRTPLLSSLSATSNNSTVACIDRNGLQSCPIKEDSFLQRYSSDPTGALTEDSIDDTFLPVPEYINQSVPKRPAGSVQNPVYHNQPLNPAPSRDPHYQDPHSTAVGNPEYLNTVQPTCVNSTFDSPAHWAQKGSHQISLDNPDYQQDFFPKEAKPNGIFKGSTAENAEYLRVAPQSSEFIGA
# Tyrosine-protein kinase Blk (Homo sapiens), sequence (P51451 2-505 limits assumed): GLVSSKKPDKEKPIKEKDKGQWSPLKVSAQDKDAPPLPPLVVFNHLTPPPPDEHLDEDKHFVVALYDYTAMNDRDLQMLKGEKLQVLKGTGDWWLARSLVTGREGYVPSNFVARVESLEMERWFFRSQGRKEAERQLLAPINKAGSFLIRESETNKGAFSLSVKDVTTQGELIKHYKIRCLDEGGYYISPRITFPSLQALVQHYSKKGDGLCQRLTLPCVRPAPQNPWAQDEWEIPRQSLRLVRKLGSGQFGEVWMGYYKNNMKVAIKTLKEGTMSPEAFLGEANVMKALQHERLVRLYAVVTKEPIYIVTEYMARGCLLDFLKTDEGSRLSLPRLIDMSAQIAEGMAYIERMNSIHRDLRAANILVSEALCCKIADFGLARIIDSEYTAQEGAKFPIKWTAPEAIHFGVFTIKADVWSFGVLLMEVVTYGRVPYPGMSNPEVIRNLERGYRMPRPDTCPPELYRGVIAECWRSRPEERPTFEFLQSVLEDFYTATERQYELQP
# Epidermal growth factor receptor (Homo sapiens), P00533 [L858R], sequence (P00533 whole entry L858R): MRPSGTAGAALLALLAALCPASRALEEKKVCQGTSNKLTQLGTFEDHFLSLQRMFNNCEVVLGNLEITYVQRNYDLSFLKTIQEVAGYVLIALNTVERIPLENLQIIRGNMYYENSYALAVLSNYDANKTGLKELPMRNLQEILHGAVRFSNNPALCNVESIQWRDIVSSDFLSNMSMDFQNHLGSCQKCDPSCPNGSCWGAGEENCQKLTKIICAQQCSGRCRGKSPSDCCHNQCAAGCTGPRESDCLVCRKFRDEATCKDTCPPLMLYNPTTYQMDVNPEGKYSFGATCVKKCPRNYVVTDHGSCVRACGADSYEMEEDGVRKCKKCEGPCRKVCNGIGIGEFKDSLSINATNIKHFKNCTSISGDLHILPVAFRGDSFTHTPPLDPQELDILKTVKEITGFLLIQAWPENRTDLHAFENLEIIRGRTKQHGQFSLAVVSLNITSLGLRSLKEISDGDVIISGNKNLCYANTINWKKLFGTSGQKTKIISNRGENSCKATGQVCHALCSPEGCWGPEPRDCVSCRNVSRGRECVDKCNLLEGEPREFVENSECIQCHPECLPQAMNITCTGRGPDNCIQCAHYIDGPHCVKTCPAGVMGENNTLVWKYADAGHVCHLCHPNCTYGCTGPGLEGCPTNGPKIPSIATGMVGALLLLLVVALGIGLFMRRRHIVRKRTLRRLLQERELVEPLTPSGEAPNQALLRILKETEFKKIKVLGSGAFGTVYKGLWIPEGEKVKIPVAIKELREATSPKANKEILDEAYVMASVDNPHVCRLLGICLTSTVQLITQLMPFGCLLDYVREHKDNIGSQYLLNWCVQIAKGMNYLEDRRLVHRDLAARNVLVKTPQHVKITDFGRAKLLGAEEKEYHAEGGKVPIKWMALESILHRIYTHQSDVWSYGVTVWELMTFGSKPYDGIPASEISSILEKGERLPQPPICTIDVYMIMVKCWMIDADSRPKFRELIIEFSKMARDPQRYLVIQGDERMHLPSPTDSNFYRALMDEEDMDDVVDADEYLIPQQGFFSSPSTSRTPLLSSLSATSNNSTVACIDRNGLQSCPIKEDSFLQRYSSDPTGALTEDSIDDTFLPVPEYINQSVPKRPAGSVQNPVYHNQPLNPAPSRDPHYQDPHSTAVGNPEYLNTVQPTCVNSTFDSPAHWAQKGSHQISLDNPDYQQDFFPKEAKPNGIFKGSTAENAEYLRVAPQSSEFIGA
# Epidermal growth factor receptor (Homo sapiens), P00533 [L861Q], sequence (P00533 whole entry L861Q): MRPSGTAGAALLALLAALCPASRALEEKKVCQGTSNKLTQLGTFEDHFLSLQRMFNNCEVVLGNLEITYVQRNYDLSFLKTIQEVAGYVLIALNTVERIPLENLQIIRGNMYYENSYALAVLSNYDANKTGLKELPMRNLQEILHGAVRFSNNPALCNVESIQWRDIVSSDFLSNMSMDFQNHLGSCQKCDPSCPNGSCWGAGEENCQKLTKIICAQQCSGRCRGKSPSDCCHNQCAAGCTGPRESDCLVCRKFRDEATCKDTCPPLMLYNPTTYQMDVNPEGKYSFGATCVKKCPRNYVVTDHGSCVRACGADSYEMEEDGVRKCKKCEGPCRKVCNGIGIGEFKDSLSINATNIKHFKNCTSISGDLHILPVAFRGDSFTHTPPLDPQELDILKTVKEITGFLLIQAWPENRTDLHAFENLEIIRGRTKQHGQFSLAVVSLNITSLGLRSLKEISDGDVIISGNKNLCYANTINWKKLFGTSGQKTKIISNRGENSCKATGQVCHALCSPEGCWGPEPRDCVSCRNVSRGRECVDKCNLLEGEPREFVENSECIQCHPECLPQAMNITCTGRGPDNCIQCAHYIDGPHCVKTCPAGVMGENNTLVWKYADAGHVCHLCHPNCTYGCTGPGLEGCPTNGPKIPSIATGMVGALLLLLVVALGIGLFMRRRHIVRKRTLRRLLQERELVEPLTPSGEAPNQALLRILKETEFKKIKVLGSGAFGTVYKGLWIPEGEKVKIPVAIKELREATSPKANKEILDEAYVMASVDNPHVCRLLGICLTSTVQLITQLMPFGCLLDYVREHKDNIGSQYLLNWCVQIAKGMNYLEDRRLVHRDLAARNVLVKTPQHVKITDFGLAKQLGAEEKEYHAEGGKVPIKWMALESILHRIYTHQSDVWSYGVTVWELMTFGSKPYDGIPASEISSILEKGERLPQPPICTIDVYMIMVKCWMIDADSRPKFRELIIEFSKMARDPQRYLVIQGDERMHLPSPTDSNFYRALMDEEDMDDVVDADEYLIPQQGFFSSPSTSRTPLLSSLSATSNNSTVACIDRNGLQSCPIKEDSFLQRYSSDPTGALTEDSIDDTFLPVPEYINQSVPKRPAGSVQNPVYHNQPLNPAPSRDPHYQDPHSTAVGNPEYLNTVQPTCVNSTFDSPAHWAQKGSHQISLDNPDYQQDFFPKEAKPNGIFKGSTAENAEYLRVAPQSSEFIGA
# Tyrosine-protein kinase CSK (Homo sapiens), sequence (P41240 2-450 limits assumed): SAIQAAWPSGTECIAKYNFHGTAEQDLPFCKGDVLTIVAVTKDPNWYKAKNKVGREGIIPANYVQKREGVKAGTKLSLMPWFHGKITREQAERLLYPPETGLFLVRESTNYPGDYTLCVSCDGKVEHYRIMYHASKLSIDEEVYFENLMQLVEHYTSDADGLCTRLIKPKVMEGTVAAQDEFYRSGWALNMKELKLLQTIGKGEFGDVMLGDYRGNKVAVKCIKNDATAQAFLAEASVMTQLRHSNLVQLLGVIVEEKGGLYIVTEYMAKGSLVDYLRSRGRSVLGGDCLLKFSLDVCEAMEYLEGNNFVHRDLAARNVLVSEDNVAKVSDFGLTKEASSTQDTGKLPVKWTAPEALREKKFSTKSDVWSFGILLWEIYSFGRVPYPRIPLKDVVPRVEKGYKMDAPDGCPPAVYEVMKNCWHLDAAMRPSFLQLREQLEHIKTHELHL
# Protein-tyrosine kinase 6 (Homo sapiens), sequence (Q13882 whole entry, looked up): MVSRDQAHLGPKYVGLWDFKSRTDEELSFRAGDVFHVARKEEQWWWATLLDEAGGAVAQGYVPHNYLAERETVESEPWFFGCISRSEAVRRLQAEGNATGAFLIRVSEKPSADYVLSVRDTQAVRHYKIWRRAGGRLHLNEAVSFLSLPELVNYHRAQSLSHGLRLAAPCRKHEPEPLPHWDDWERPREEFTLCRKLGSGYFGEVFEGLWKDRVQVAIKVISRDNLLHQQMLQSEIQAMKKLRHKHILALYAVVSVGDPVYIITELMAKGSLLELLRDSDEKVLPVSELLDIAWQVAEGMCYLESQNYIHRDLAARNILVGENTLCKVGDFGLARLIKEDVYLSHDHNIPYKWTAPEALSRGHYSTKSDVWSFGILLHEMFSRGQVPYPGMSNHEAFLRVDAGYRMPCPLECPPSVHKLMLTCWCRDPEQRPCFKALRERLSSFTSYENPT
Structure (SMILES),inhibition [1],inhibition [2],inhibition [3],inhibition [4],inhibition [5],inhibition [6],inhibition [7],inhibition [8],inhibition [9],inhibition [10],inhibition [11],inhibition [12],inhibition [13],inhibition [14],inhibition [15],inhibition [16],inhibition [17],inhibition [18],inhibition [19],inhibition [20]
CN1CCC(n2cnc(-c3ccc(F)cc3)c2-c2ccnc(NCCO)n2)CC1,-5.39%,3.74%,2.11%,-6.22%,4.95%,3.29%,6.89%,0.96%,0.09%,7.33%,8.66%,2.1%,3.08%,0.6%,6.58%,0.99%,11%,4.45%,5.89%,3.52%
COc1c(C(N)=O)cc(-c2ccc(Cl)cc2)cc1-c1ccc(S(N)(=O)=O)cc1,-6.03%,1.95%,3.34%,4.08%,6.04%,3.21%,4.09%,-1.27%,-0.85%,3.55%,4.45%,1.62%,2.64%,1.55%,2.79%,2.2%,8.48%,2.27%,5.74%,1.41%
COc1cccc(Nc2nccc(-c3cnn4ncccc34)n2)c1,11.4%,2.91%,14%,9.52%,21.8%,1.39%,10.1%,0.35%,4.57%,4.74%,11.8%,0.85%,4.16%,-2.03%,5.8%,2.1%,9.34%,1.66%,3.56%,1.52%
NS(=O)(=O)c1ccc(N/N=C2\C(=O)Nc3cccc(CCc4ccncc4)c32)cc1,0.32%,4.33%,10.4%,3.67%,4.79%,-0.69%,-1.07%,0.17%,0.16%,1.04%,0.36%,1.26%,1.42%,4.28%,6.81%,-0.53%,3.04%,-0.31%,0.15%,0.27%
CN1CCN(Cc2ccc(-c3cc4ncnc(Nc5ccc(OCc6cccc(F)c6)c(Cl)c5)c4s3)o2)CC1,-0.55% and -6.25%,2.97% and 3.59%,13.3% and 15.7%,1.68% and 6.37%,5.03% and 3.73%,6.28% and 7.91%,29.5% and 33.2%,-0.21% and -0.71%,2.04% and 2.62%,2.47% and 5.63%,12.6% and 17.7%,1.16% and 0.39%,1.23% and -0.86%,,,,,,,
N#Cc1ccc2c(-c3ccnc(NC4CC4)n3)c(-c3ccc(F)cc3)nn2c1,-4.53%,-1.08%,-3.55%,1.17%,2.56%,-1.17%,2.88%,-0.25%,-2.34%,1.65%,3.45%,4.32%,15.8%,1.52%,13.8%,5.89%,41.3%,1.64%,12.9%,-0.38%
Cn1c(-c2nonc2N)nc2cnccc21,-1.86%,0.51%,0.41%,9.58%,4.09%,4.32%,4.24%,0.86%,0.33%,3.1%,-0.66%,0.53%,2.78%,8.18%,8.08%,3.74%,5.92%,3.1%,4.3%,1.55%
